Results as given in PubChem BioAssay (Tox21).
Inconclusive results are not listed. The source made the active and inactive calls. Unless noted, calls follow the shape of the dose curve; as a rule, active = well fitted curve in the direction sought with a large enough effect in the repeat runs; inconclusive = weak or mixed curves; inactive = no such curve, though single readings can be large; an effect the other way counts as inactive or inconclusive.

What was measured:
[1] = molecular target: Thyrotropin receptor (Homo sapiens) (UniProt P16473); assay: qHTS assay to identify small molecule antagonists of the thyroid stimulating hormone receptor (TSHR) signaling pathway (AID 1259385; calls by dose curve; also: nearly all actives have a fitted effect of over 20% in size)
Chain of Thyrotropin receptor (Homo sapiens) (P16473 whole entry, looked up): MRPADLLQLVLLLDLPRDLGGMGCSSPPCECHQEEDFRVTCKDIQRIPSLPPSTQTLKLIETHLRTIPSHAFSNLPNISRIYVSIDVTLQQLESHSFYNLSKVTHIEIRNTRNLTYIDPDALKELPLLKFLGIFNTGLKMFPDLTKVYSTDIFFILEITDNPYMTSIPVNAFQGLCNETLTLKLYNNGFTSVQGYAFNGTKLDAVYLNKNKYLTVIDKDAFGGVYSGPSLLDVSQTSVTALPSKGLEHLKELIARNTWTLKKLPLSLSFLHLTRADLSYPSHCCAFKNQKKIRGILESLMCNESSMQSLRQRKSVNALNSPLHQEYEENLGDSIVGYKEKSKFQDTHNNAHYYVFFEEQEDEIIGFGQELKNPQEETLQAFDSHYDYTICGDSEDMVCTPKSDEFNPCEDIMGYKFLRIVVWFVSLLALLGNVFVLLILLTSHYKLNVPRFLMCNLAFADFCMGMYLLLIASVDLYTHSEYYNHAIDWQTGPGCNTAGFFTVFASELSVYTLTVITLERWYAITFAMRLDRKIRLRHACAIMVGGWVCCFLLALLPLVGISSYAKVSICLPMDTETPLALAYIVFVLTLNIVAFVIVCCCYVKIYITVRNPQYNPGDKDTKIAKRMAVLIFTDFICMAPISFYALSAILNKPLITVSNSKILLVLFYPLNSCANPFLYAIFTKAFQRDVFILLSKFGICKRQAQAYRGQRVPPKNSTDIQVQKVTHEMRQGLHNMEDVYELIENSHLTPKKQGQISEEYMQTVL
Outline: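 Antagonist mode: compound-treated TSHR-expressing HEK293 cells were stimulated with 1.5 ng/mL TSH (final) in presence of Ro20-1724 for 30 min at RT. HTRF cAMP detection after 1 h; each compound tested at 15 concentrations, triplicate.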

[2] = qHTS assay to identify small molecule antagonists of the progesterone receptor (PR) signaling pathway - cell viability counter screen (AID 1346798); also: series mostly up to about 92 µM; nearly all actives have a fitted effect of over 50% in size
Outline: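 ATP content as viability readout: CellTiter-Glo luminescence, 30 min room temperature, in PR-UAS-bla HEK293T cells after 16 hr compound/R5020 treatment at 37C and 5% CO2.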

[3] = qHTS assay to identify small molecule agonists of the progesterone receptor (PR) signaling pathway - cell viability counter screen (AID 1346799; calls by dose curve; also: nearly all actives have a fitted effect of over 45% in size)
Outline: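 Cytotoxicity in PR-bla HEK293T cells: 16 h compound, 37C; CellTiter-Glo added post-FRET read; luminescence after 30 min RT.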

[4] = qHTS assay to identify small molecule antagonists of the TGF-beta/Smad signaling pathway - cell viability counter screen (AID 1346824); also: nearly all actives have a fitted effect of over 50% in size
Outline: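 Cytotoxicity counter-screen run in the same wells as the beta-lactamase Smad reporter read: CellTiter-Glo luminescence after 30 min at room temperature. HEK 293T SBE-bla cells had 5 hr compound exposure at 37 C with TGF-beta1 (0.25 ng/mL stock).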

[5] = qHTS assay to identify small molecule agonists of the TGF-beta/Smad signaling pathway - cell viability counter screen (AID 1346829); also: top concentration of the series differs between compounds; nearly all actives have a fitted effect of over 45% in size
Outline: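 Tox21 qHTS format: SBE-bla HEK 293T cells treated with DMSO-dissolved compounds for 5 hr; CellTiter-Glo luminescence after 30 min at room temperature.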

[6] = qHTS assay to identify small molecule agonists of the TGF-beta/Smad signaling pathway (AID 1346859; active = well fitted activation curve with a large enough effect in the signal ratio in the repeat runs, not every such curve was filed as active; the % refers to the signal ratio; also: series mostly up to about 77 µM)
Outline: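 Stable Smad binding element-beta-lactamase HEK 293T cells; 5 hr compound exposure at 37 C under 5% CO2; 2 hr room-temperature substrate step; fluorescence excited at 405 nm, collected at 460 nm and 530 nm.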

[7] = Human pregnane X receptor (PXR) small molecule agonists, qHTS cell viability counter screen (AID 1346977); also: nearly all actives have a fitted effect of over 50% in size
Outline: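 Readout is CellTiter-Fluor fluorescence from PXR-Luc HepG2 cells. Plated cells rested 5hr, then were treated with compounds for 24hr at 37C and 5% CO2, with reagent present during the last hour.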

[8] = Caspase-3/7 induction in HepG2 cells by small molecules, qHTS assay (AID 1346978); also: nearly all actives have a fitted effect of over 15% in size
Outline: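 Caspase-3/7 induction was measured by Caspase-Glo 3/7 luminescence (30 min, room temperature) after a 17 hr compound exposure of wild-type HepG2 cells seeded at 2,000 per well and pre-incubated 5 hr.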

[9] = Caspase-3/7 induction in CHO-K1 cells by small molecules, qHTS cell viability counter screen (AID 1346979); also: nearly all actives have a fitted effect of over 35% in size
Outline: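 To flag cytotoxic compounds, treated CHO-K1 wild-type cells were given CellTiter-Fluor at 16hr and read fluorescently after 1hr at 37C; the caspase-3/7 luminescence was measured in these same wells.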

[10] = Caspase-3/7 induction in CHO-K1 cells by small molecules, qHTS assay (AID 1346980); also: nearly all actives have a fitted effect of over 15% in size
Outline: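 Luminescent Caspase-Glo 3/7 read (30min, room temperature) quantified apoptosis induction. Cells were wild-type CHO-K1, treated with compound for 17hr at 37 C and 5% CO2.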

[11] = Caspase-3/7 induction in HepG2 cells by small molecules, qHTS cell viability counter screen (AID 1346981); also: series mostly up to about 92 µM; nearly all actives have a fitted effect of over 30% in size
Outline: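 Viability determined by CellTiter-Fluor fluorescence in HepG2 wells also used for the luminescent Caspase-Glo 3/7 read. Compounds were present for 16 hr at 37 C, 5% CO2 before reagent addition.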

[12] = molecular target: Nuclear receptor subfamily 1 group I member 2 (Homo sapiens) (UniProt O75469); assay: Human pregnane X receptor (PXR) small molecule agonists, qHTS assay (AID 1346982); also: nearly all actives have a fitted effect of over 35% in size; also: potency is read from the fitted curve at half-maximal effect
Chain of Nuclear receptor subfamily 1 group I member 2 (Homo sapiens) (O75469 whole entry, looked up): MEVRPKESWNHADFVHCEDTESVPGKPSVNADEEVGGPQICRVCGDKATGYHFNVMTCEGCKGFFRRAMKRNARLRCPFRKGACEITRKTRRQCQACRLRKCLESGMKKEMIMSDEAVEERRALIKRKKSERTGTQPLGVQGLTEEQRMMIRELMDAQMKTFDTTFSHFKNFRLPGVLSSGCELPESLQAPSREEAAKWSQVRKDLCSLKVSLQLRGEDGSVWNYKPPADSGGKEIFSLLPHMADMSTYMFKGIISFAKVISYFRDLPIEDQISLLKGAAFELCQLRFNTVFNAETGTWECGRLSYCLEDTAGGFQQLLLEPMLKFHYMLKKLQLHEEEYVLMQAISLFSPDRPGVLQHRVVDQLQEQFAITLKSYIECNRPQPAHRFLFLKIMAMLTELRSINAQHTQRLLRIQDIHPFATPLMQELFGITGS
Outline: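 Compound-induced hPXR transactivation of a CYP3A4 luciferase reporter was scored in HepG2 PXR-Luc cells over 24 hr at 37 C, 5% CO2, by luminescence.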

[13] = qHTS assay to identify small molecule agonists of the estrogen receptor alpha (ER-alpha) signaling pathway in the presence of an antagonist - cell viability counter screen (AID 1259386);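 also: series mostly up to about 92 µM; cells exposed to compounds for 22 h at 37 °C before the viability read; nearly all actives have a fitted effect of over 30% in size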
Outline: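 Viability counter screen using VM7Luc4E2 (full-length ER-alpha, four ERE-luciferase). The cells were treated with compounds alongside ICI-182,780 10.0nM for 22hr, and live-cell protease fluorescence was quantified with CellTiter-Fluor.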

[14] = molecular target: Thyrotropin-releasing hormone receptor (Homo sapiens) (UniProt P34981); assay: qHTS assay to identify small molecule antagonists of the thyrotropin-releasing hormone receptor (TRHR) signaling pathway (AID 1346877; active = well fitted inhibition curve with a large enough effect in the repeat runs, not every such curve was filed as active; also: series mostly up to about 51 µM)
Chain of Thyrotropin-releasing hormone receptor (Homo sapiens) (P34981 whole entry, looked up): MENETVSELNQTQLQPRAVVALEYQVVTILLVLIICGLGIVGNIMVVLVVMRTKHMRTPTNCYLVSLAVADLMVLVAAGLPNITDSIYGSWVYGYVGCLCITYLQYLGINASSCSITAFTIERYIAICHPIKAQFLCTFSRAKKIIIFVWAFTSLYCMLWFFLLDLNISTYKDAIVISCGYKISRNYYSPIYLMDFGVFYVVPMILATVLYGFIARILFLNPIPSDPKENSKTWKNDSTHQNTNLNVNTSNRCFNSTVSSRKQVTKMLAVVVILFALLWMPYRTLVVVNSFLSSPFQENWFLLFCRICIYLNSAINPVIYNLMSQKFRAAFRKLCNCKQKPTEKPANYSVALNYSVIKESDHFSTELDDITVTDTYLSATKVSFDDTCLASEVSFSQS
Outline: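 Following an 18 h incubation at 37 °C and a 2 h calcium dye load, TRHR-HEK293 cells were exposed to compound (5 min, room temperature) and challenged with TRH, 1 nM final.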

[15] = molecular target: Thyrotropin-releasing hormone receptor (Homo sapiens) (UniProt P34981); assay: qHTS assay to identify small molecule agonists of the thyrotropin-releasing hormone receptor (TRHR) signaling pathway (AID 1346891; calls by dose curve;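 also: HEK293 cells expressing TRHR with calcium dye readout; series mostly up to about 58 µM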)
Outline: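 In 1536-format, 1500 TRHR-Hek293 cells per well grew 18 h, took up calcium dye for 2 h at 37 °C, received compound, and were read kinetically; 15-point titrations, triplicates.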

[16] = molecular target: Progesterone receptor (Homo sapiens) (UniProt P06401); assay: qHTS assay to identify small molecule agonists of the progesterone receptor (PR) signaling pathway (AID 1346784; calls by dose curve; also: nearly all actives have a fitted effect of over 30% in size)
Chain of Progesterone receptor (Homo sapiens) (P06401 whole entry, looked up): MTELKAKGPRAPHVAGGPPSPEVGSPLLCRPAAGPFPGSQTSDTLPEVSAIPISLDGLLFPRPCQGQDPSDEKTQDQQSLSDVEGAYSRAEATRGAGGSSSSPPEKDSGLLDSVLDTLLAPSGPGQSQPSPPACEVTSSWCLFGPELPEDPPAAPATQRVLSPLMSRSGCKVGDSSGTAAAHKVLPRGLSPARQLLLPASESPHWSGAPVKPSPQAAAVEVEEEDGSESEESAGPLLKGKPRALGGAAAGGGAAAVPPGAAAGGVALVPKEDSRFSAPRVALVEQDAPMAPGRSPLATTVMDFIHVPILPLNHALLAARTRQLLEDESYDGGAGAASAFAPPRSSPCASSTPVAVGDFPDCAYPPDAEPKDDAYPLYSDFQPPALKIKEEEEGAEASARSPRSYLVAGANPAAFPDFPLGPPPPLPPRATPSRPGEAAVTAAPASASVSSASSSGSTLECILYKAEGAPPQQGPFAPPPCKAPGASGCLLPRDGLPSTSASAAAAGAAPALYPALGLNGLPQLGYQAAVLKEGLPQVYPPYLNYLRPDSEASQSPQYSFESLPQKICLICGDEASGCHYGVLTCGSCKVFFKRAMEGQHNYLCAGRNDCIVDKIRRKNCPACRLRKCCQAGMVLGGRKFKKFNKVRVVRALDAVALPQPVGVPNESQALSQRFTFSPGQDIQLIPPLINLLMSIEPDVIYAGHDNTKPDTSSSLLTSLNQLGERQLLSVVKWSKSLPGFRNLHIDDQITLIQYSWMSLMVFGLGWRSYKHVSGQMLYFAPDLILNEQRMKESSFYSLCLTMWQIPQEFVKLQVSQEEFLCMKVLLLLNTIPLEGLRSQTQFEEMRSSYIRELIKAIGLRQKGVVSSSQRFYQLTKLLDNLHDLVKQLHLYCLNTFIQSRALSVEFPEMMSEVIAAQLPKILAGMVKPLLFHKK
Outline: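 Using charcoal-stripped serum (2%) to limit endogenous steroids, PR-UAS-bla HEK 293T cells received compounds for 16 hr at 37C after 6 hr plating; beta-lactamase FRET fluorescence was recorded following 2 hr substrate loading at room temperature.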

[17] = molecular target: Progesterone receptor (Homo sapiens) (UniProt P06401); assay: qHTS assay to identify small molecule antagonists of the progesterone receptor (PR) signaling pathway (AID 1346795; active = well fitted inhibition curve with a large enough effect in the signal ratio in the repeat runs, not every such curve was filed as active; the % refers to the signal ratio)
Outline: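 Inhibition of R5020-induced (1 nM final) beta-lactamase reporter signal in PR-UAS-bla HEK293T cells was scored by FRET fluorescence after overnight (16 hr) compound treatment.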

[18] = molecular target: Nuclear receptor subfamily 1 group I member 2 (Rattus norvegicus) (UniProt Q9R1A7); assay: Rat pregnane X receptor (rPXR) activation by small molecules, qHTS assay (AID 1346983); settings: rPXR luciferase reporter cells, One-Glo luminescence, 24 h; max activation: hits give high values; also: nearly all actives have a fitted effect of over 20% in size; also: potency is read from the fitted curve at half-maximal effect
Chain of Nuclear receptor subfamily 1 group I member 2 (Rattus norvegicus) (Q9R1A7 whole entry, looked up): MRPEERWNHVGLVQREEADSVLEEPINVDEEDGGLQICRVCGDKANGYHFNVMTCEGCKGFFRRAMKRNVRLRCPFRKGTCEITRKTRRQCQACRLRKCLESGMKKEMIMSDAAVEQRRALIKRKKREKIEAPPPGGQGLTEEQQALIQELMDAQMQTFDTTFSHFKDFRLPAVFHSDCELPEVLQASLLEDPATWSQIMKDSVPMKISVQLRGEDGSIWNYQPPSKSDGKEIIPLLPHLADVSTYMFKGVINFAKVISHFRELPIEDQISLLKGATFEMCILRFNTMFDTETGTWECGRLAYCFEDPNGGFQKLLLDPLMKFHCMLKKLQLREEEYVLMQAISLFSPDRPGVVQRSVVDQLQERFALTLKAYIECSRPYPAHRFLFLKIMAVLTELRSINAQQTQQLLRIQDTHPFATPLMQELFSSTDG
Outline: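 Luminescent readout (One-Glo luciferase, 30 min room temperature) followed 24 hr compound treatment at 37 C of rPXR cells plated 2,000 per well and preincubated 5hr; qHTS format with compounds delivered in DMSO.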

[19] = molecular target: Nuclear receptor subfamily 1 group I member 2 (Homo sapiens) (UniProt O75469); assay: CYP3A4 induction through human pregnane X receptor (PXR) by small molecules, qHTS assay (AID 1346984); also: nearly all actives have a fitted effect of over 40% in size
Outline: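 Readings come from a luciferase reporter: DPX-2 cells, which are HepG2 cotransfected with PXR and a CYP3A4-promoter construct, were exposed to test compounds for 24 h at 37C before One-Glo detection.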

[20] = molecular target: Nuclear receptor subfamily 1 group I member 2 (Homo sapiens) (UniProt O75469); assay: Human pregnane X receptor (PXR) activation by small molecules, qHTS assay (AID 1346985); also: nearly all actives have a fitted effect of over 40% in size; also: potency is read from the fitted curve at half-maximal effect
Outline: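 DPX-2 cells (HepG2 co-transfected with a PXR response element and a CYP3A4-promoter luciferase construct) were seeded at 2,000 per well, rested 5 hr at 37C, then exposed to DMSO-dissolved compounds for 24 hr. Activation was read as luciferase luminescence.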
% is scaled to controls: 0 for no effect and ±100 for the full control effect.

COC(=O)CCCC(=O)O
inactive: Potency [1] | Potency [2] | Potency [3] | outcome [4] | outcome [5] | outcome [6] | Potency [7] | outcome [8] | Potency [9] | outcome [10] | outcome [11] | Potency [12]

Cc1c(F)cc2c(=O)c(C(=O)O)cn3c2c1CCC3C (stereo not drawn)
inactive: Potency [1] | outcome [13] | Potency [2] | Potency [3] | outcome [4] | outcome [5] | outcome [14] | outcome [15] | Potency [7] | outcome [8] | Potency [9] | outcome [10]

CCCCCCCCCCCCCCCCCCOCC(O)CO (stereo not drawn)
inactive: Potency [1] | Potency [16] | Potency [17] | Potency [2] | Potency [3] | outcome [4] | outcome [5] | outcome [6] | Potency [7] | outcome [8] | outcome [10] | outcome [11] | Potency [12] | max activation [18] 3.52% | Potency [19] | Potency [20]

C=C(C)C(=O)NCCC[N+](C)(C)C
inactive: outcome [13] | Potency [16] | Potency [17] | Potency [3] | outcome [4] | outcome [6] | Potency [7] | outcome [8] | Potency [9] | outcome [10] | outcome [11]

Cn1ccc2cc3c(cc21)CCN3C(=O)Nc1cccnc1
active: Potency [12] 3.66 µM | Potency [18] 12.6 µM | Potency [20] 12.6 µM
inactive: activity change, negative = cytotoxicity [13] -5.2% [at 19 µM] | activation [16] 1.39% [at 19 µM] | activity change, negative = inhibition [17] -0.261% [at 18.9 µM] | activity change, negative = cytotoxicity [2] -18% [at 18.9 µM] | activity change, negative = cytotoxicity [3] 0.965% [at 19 µM] | viability change, negative = cytotoxic [4] 10.7% [at 15.8 µM] | activity change, negative = cytotoxicity [5] -1.62% [at 15.8 µM] | activity, negative = inhibition [14] -16.1% [at 10.5 µM] | activation [15] -0.003% [at 11.8 µM] | activity change, negative = cytotoxicity [7] 0% [at 19 µM] | caspase activation [8] 0.602% [at 19 µM] | activity change, negative = cytotoxicity [9] 5.05% [at 19 µM] | caspase-3/7 activation [10] -1.75% [at 19 µM] | activity change, negative = cytotoxicity [11] 1.32% [at 19 µM] | Potency [19]

CC(C)=CCC/C(C)=C/C(=O)O
inactive: outcome [13] | Potency [16] | Potency [17] | Potency [2] | Potency [3] | outcome [4] | outcome [5] | outcome [6] | outcome [14] | outcome [15] | Potency [7] | outcome [8] | Potency [9] | outcome [10]

[O-][N+](=Nc1ccccc1)c1ccccc1
active: Potency [12] 21.7 µM
inactive: outcome [13] | Potency [16] | Potency [17] | Potency [2] | Potency [3] | outcome [4] | outcome [5] | outcome [14] | outcome [15] | Potency [7] | outcome [10] | outcome [11] | max activation [18] 13.9% | Potency [19] | Potency [20]

COc1cc(C)cc(O)c1
inactive: outcome [13] | Potency [16] | Potency [17] | Potency [2] | Potency [3] | outcome [4] | outcome [5] | outcome [6] | Potency [7] | outcome [8] | Potency [9] | outcome [10] | outcome [11] | Potency [12]
